Sampled rows, rich in hits. Any-hit rate of the full collection: about 9.2%.
ELG1 DNA repair: qHTS screen for small molecules that inhibit ELG1-dependent DNA repair in human embryonic kidney (HEK293T) cells expressing luciferase-tagged ELG1 | HEK293T ELG1-luciferase reporter, luminescence, 16 h; DNA damage induced by 5-fluorouridine | Potency, µM (highest dose often 46.1 µM), for inactives: at the highest dose activity change, negative = inhibition, most hits filed as inhibitors | actives 2.3% (n = 330,000); also: % is scaled to controls: 0 for no effect and ±100 for the full control effect; nearly all actives have a fitted effect of over 55% in size
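Reporter activity after DNA damage by 5-fluorouridine is monitored. Compound-treated cells incubate 16 hr at 37 °C, then ONE-Glo is added for 30 min before luminescence reading.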
Rab9 promoter act: qHTS Assay for Rab9 Promoter Activators; Huh7 Rab9 promoter-luciferase reporter, luminescence, 24 h; AID 485297, 2010; Potency, µM (titrated, usually from 9.22 µM), for the others: top-dose activation, negative = inhibition, hits mostly activators; actives 2.8% (n = 320,000); also: % of control where 0% means no effect; nearly all actives have a fitted effect of over 60% in size
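Measured in stably transfected Huh7 cells bearing a Rab9 promoter–luciferase construct: 24 h compound treatment at 37 °C, followed by luminescence detection.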
NPC1 prom act: qHTS Assay for NPC1 Promoter Activators; Huh7 NPC1 promoter luciferase reporter, 24 h; Potency, µM (doses to about 9.22 µM), for the others: at the highest dose activation, actives largely listed as activators; actives 2.4% (n = 320,000); also: % of control where 0% means no effect; nearly all actives have a fitted effect of over 60% in size
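Huh7 cells stably carrying NPC1 promoter–luciferase, plated in Opti-MEM with 10% FBS for 2 h, were exposed to compound in DMSO for 24 h at 37 °C; luciferase reagent was added for 10 min and luminescence read.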
ELG1 genotoxic: qHTS screen for small molecules that induce genotoxicity in human embryonic kidney (HEK293T) cells expressing luciferase-tagged ELG1. HEK293T ELG1-luciferase reporter, luminescence, 16 h. actives 1.3% (n = 330,000). AID 504466, 2011. Potency, µM (series often up to 46 µM), for inactives: top-dose activity change, positive = activation, actives largely listed as activators; also: % of control where 0% means no effect; nearly all actives have a fitted effect of over 60% in size
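HEK293T cells expressing luciferase-tagged ELG1 were treated with compound or DMSO for 16 hr at 37°C. Luciferase activity was then read after 30 min with ONE-Glo at room temperature; rising signal flags genetic stress.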
FLuc modulator: qHTS profiling assay for firefly luciferase inhibitor/activator using purifed enzyme and Km concentrations of substrates (counterscreen for miR-21 project); Luciferin 4-monooxygenase (Photinus pyralis), P08659; actives 6.9% (n = 360,000); AID 588342, 2011; Potency, µM (top dose mostly 57.5 µM), for inactives: at the top dose activity change, negative = inhibition, most hits filed as inhibitors; purified FLuc, Km substrates, luminescence inhibition;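 also: plate controls were vehicle for no effect and reference inhibitor for full effect; nearly all actives have a fitted effect of over 55% in size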
Target sequence (P08659 whole entry, looked up): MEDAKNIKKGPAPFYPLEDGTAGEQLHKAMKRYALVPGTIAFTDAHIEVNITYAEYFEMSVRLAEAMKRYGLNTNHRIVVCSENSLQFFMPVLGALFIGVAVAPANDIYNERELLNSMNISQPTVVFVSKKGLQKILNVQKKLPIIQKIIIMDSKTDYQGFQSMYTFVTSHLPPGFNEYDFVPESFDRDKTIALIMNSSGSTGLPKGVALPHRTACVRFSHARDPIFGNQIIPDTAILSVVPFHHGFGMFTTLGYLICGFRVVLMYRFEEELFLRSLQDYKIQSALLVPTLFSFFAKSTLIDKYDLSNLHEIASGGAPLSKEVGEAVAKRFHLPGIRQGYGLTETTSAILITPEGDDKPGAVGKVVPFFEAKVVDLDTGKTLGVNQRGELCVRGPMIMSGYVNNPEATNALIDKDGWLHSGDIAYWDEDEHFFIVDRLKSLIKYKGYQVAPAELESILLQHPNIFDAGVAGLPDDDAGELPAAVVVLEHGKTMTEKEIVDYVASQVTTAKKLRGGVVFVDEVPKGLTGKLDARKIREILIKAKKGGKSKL
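Purified P. pyralis luciferase, 10 nM final, with Km-level 10 uM D-luciferin and 10 uM ATP in 50 mM Tris acetate pH 7.5, 10 mM Mg acetate, 0.01% Tween-20, 0.05% BSA; 6-point qHTS titration about 60 µM downward; luminescence read.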
SMN2 splice up: qHTS Assay for Enhancers of SMN2 Splice Variant Expression. HEK293 SMN2-luciferase splicing reporter, luminescence, 30-36 h. Potency, µM (highest dose often 46.1 µM), for inactives: at the top dose activity change, positive = activation, actives largely listed as activators. actives 2.8% (n = 210,000). AID 1458, 2008; also: % of control where 0% means no effect; nearly all actives have a fitted effect of over 55% in size
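qHTS luciferase splicing reporter: luminescence rises when SMN2 exon 7 is included in transfected HEK293 cells. Compound exposure lasted 30-36 h at 37C, with 4.5 mM final sodium butyrate as control, followed by a ONE-Glo read.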
* hit, by the source's call; ? = inconclusive; / = no result given; ! = a repeat was not active. Calls follow the shape of the dose curve; as a rule, active = well fitted curve in the direction sought with a large enough effect; inconclusive = small, poorly fitted or top-dose-only effect, or another doubt; inactive = no such curve, though single readings can be large; an effect the other way counts as inactive or inconclusive. Potency is read from the fitted curve at half-maximal effect.

SMILES	ELG1 DNA repair	Rab9 promoter act	NPC1 prom act	ELG1 genotoxic	FLuc modulator	SMN2 splice up
Cc1ccc(-n2ncc3c(NCc4ccccc4)ncnc32)cc1	?	?	3.5µM*	4.6µM*	-19%	/
O=C(N/N=C\c1ccncc1)c1ccc(Br)s1	?	5%	-4%	9%	15µM*	/
COc1cccc(C(=O)N/N=C/c2ccc(OC3CSC3)cc2)c1	16%	10%	-4%	?	15µM*	-39%
COc1ccc2c(c1)CCc1c(C(=O)NCc3cccnc3)noc1-2	?	15%	26%	21µM*	?	-1%
Cc1ccc(NC(=O)c2cc(S(=O)(=O)N3CCCCC3)c[nH]2)cc1N(C)C	/	/	/	/	0%	/
CCc1ccc(C(=O)c2cn(CC(=O)Nc3ccc(F)cc3)c3ccc(OC)cc3c2=O)cc1	/	/	/	/	-3%	-4%
Cc1ccc(OCc2cc(=O)n3c4c(sc3n2)CCCC4)c(C)c1	/	/	/	/	6%	-1%
CCCCn1c(N)c(N(CCC(C)C)C(=O)COC(=O)c2ccc3ccccc3c2)c(=O)[nH]c1=O	1%	-1%	-9%	1%	1%	/
COc1cc(/C=C2/C(=O)NN(c3ccccc3)C2=O)cc(Br)c1O	5%	-2%	-4%	10%	17µM*	/
O=C(NC(=S)N1CCCC(C(F)(F)F)C1)c1ccc(F)cc1 (centres undefined)	2%	-4%	-3%	0%	-2%	/
O=C(NN=C1CCCC1)c1n[nH]c2c1CCCC2	?	0.63µM*	2.5µM*	?	5.4µM*	22µM*
COc1ccc(C)cc1NC(=O)CSCc1cc(=O)n2c(C)csc2n1	2%	-2%	-5%	0%	-3%	/
Nc1nc2ccc(OC(F)(F)F)cc2s1	?	10µM*!	10µM*!	16%	?	?
COc1ccc(/C=C2\C(=O)OCc3cc(OC)c(OC)cc32)cc1OC	1%	-12%	3%	18%	13µM*	12%
CCOC(=O)c1sc(NC(C)=O)cc1C	8%	-2%	0%	-1%	-10%	2%
Cc1nc(NC(=O)c2ccc3c(c2)OCO3)ccc1Br	?	3.5µM*	3.2µM*	?	9.5µM*	11µM*
O=C(Nc1ccc2ccccc2n1)c1ccccc1Cl	?	0.56µM*	0.71µM*	?	1.3µM*	/
Cc1nc(Cl)cc(N/N=C/c2ccc(O)cc2)n1	?	6%	15%	?	21µM*	/
CCN(c1ccccc1)c1nnc(NC(=O)Nc2ccc(Br)cc2F)s1	/	/	/	/	5%	/
COc1ccc(/C=C2\CN(Cc3ccccc3)C/C(=C\c3ccc(OC)cc3OC)C2=O)c(OC)c1	?	0%	-7%	1%	0%	-49%
CCCC1CCC(C(=O)n2nc(N)c3cc4ccc(OC)cc4nc32)CC1 (centres undefined)	5.8µM*	-2%	0%	-10%	-1%	-12%
NC(=O)c1ccccc1NC(=O)COc1ccc2c(c1)OCO2	?	3.5µM*	2.5µM*	?	4.8µM*	/
Cc1ccc(-c2nnn(CC(=O)O)n2)cc1	5%	-11%	-3%	3%	-10%	-15%
CN(Cc1ccccc1)C(=O)CCSc1nc(-c2ccc3c(c2)OCO3)cc(C(F)(F)F)n1	16µM*	-6%	-1%	-9%	3%	-36%
O=C(/C=C/Nc1ccc(F)cc1)c1ccc(Oc2ncccn2)cc1	?	?	17%	0%	?	24%
SMILES	ELG1 DNA repair	Rab9 promoter act	NPC1 prom act	ELG1 genotoxic	FLuc modulator	SMN2 splice up
COc1ccc(Nc2cc(C)c3cc([N+](=O)[O-])ccc3n2)cc1	?	-6%	-7%	-2%	17µM*	/
Nc1ccc2c(c1)C(=O)c1ccccc1C2=O	?	4µM*	?	?	13µM*	16µM*
CN1CCN(NC(=O)c2cc(-c3ccc(Br)s3)nc3ccccc23)CC1	18%	-1%	-5%	23%	?	/
COc1ccc(/C=N/Nc2ncccc2[N+](=O)[O-])c(OC)c1	?	3.5µM*	?	2.6µM*	1.1µM*	11µM*
COC(=O)c1ccc(-c2ccc(/C=N/NC(=O)Cc3nnc(N)s3)o2)cc1	0%	?	4.5µM*	8%	?	/
Cc1ccc(Nc2cc(C)nc3nncn23)c(C)c1	/	/	/	/	-6%	-1%
Nc1ccc2c(c1)C(=O)C(=O)c1ccccc1-2	4.6µM*	-41%	-34%	-21%	?	-62%
Cn1c(COc2ccc(Cl)cc2Cl)nnc1SCC(=O)NCC1CCCO1 (centres undefined)	12%	-1%	1%	-1%	-2%	/
Cc1cc(C)c(C)c(OCCN2CC(C)OC(C)C2)c1 (centres undefined)	10%	-2%	0%	-7%	1%	/
CC(=O)c1cccc(OCC(=O)NC2CCCCCC2)c1	?	11%	14%	5%	-15%	/
COc1ccc(CNC(=O)c2cc3c(C)nc4ccccc4c3o2)c(OC)c1	5.8µM*	-26%	-15%	1%	4%	-91%
Cc1cccnc1NC(=O)Nc1ccc(F)cc1	?	?	?	?	?	17%
CCn1cc(C(=O)NCC(C)C)c(=O)c2cc(F)c(N3CCN(C(=O)c4ccco4)CC3)cc21	-1%	-6%	-3%	-9%	-1%	/
Oc1ccc(-c2nc3ccccc3s2)c(O)c1	?	4µM*	2.8µM*	?	6µM*	/
COc1cc(S(=O)(=O)Nc2cccnc2)ccc1Cl	10%	0%	-4%	-4%	-1%	/
Cc1ccc(Nc2nc(-c3sc(N)nc3C)cs2)cc1	-1%	2.2µM*	0.79µM*	?	2.1µM*	/
COC(=O)c1c(NC(=O)c2nc3ccccc3s2)sc2c1CCN(C(C)=O)C2	?	18%	-2%	-1%	?	-7%
CCOC(=O)c1ccc(Nc2nc(=O)c3cccnc3s2)cc1	?	4.5µM*	3.5µM*	5%	?	10µM*
COc1ccc2oc(C(=O)OCC(=O)NCCc3ccccc3)c(C)c2c1	-2%	10%	0%	17%	-3%	/
